# According to PubChem BioAssay (NCI):
# Values joined by “and” are separate entries in the source; they are usually repeats but may differ in a detail not shown here. Equal entries are not always repeated. About 83,000 compounds went through this panel and 20% of them were active in at least one assay; those are over-represented in the sample as a whole.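 Activity criterion: percent growth below 10, measured after cells in 96-well plates were exposed to a single compound concentration for 48 hours.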 Active and inactive are the calls of the source.
# Legend:
# Assay in all cases: NCI-60 one-dose screen, 48 h (100 = growth as untreated, 0 = no growth, -100 = all killed)
# [1] = system: HCT-15 colon
# [2] = system: HT29 colon
# [3] = system: SNB-75 CNS
# [4] = system: SNB-19 CNS
# [5] = system: U251 CNS
# [6] = system: PC-3 prostate
# [7] = system: SK-MEL-5 melanoma
# [8] = system: UACC-62 melanoma
# [9] = system: LOX IMVI melanoma
# [10] = system: SK-MEL-28 melanoma
smiles,measurement,setting,value
CCC(O)c1ccccc1 (stereo not drawn),growth,[1]; 10 µM unless noted,113% (inactive) and 105% (inactive)
same,growth,[2]; 10 µM unless noted,104% (inactive) and 105% (inactive)
same,growth,[3]; 10 µM unless noted,88% (inactive) and 97.5% (inactive)
same,growth,[4]; 10 µM unless noted,110% (inactive) and 103% (inactive)
same,growth,[5]; 10 µM unless noted,102% (inactive)
same,growth,[6]; 10 µM unless noted,116% (inactive) and 102% (inactive)
same,growth,[7]; 10 µM unless noted,107% (inactive) and 95.3% (inactive)
same,growth,[8]; 10 µM unless noted,111% (inactive) and 97.7% (inactive)
same,growth,[9]; 10 µM unless noted,104% (inactive) and 108% (inactive)
same,growth,[10]; 10 µM unless noted,75.7% (inactive) and 98.6% (inactive)
NC(=O)C1CC2C=CC1C2 (stereo not drawn),growth,[1]; 10 µM unless noted,107% (inactive) and 106% (inactive)
same,growth,[2]; 10 µM unless noted,107% (inactive) and 114% (inactive)
same,growth,[3]; 10 µM unless noted,87% (inactive) and 93.8% (inactive)
same,growth,[4]; 10 µM unless noted,92.1% (inactive)
same,growth,[5]; 10 µM unless noted,98.7% (inactive) and 99.8% (inactive)
same,growth,[6]; 10 µM unless noted,100% (inactive) and 98.4% (inactive)
same,growth,[7]; 10 µM unless noted,99.9% (inactive) and 109% (inactive)
same,growth,[8]; 10 µM unless noted,102% (inactive) and 94.3% (inactive)
same,growth,[9]; 10 µM unless noted,90.1% (inactive) and 94.2% (inactive)
same,growth,[10]; 10 µM unless noted,104% (inactive) and 101% (inactive)
CC#C[C@]1(O)CC[C@H]2[C@@H]3CCC4=CC(=O)CCC4=C3[C@@H](c3ccc4c(c3)OCO4)C[C@@]21C,growth,[1]; 10 µM,69.3% (inactive)
same,growth,[1]; 100 µM,-13.9% (active)
same,growth,[2]; 10 µM,102% (inactive)
same,growth,[2]; 100 µM,-19.2% (active)
same,growth,[3]; 10 µM,58.6% (inactive)
same,growth,[3]; 100 µM,-6.95% (active)
same,growth,[4]; 10 µM,75.8% (inactive)
same,growth,[4]; 100 µM,4.26% (active)
same,growth,[5]; 10 µM,76.1% (inactive)
same,growth,[5]; 100 µM,-49.5% (active)
same,growth,[6]; 10 µM,67.4% (inactive)
same,growth,[6]; 100 µM,0.372% (active)
same,growth,[7]; 10 µM,83.6% (inactive)
same,growth,[7]; 100 µM,-80.3% (active)
same,growth,[8]; 10 µM,56.6% (inactive)
same,growth,[8]; 100 µM,-50.1% (active)
same,growth,[9]; 10 µM,83.7% (inactive)
same,growth,[9]; 100 µM,-89.6% (active)
same,growth,[10]; 10 µM,108% (inactive)
same,growth,[10]; 100 µM,-52.3% (active)
CC(C)(C)c1cc(NC(=O)Cc2ccc(-c3cnc4cc(-c5cnn(CCN6CCOCC6)c5)ccc4n3)cc2)no1,growth,[1]; 10 µM,9.24% (active)
same,growth,[1]; 30 µM,7.76% (active)
same,growth,[2]; 10 µM,25.9% (inactive)
same,growth,[2]; 30 µM,31.2% (inactive)
same,growth,[3]; 10 µM,-0.488% (active)
same,growth,[3]; 30 µM,-1.06% (active)
same,growth,[4]; 10 µM,42.4% (inactive)
same,growth,[4]; 30 µM,44% (inactive)
same,growth,[5]; 10 µM,22.1% (inactive)
same,growth,[5]; 30 µM,33.4% (inactive)
same,growth,[6]; 10 µM,24.7% (inactive)
same,growth,[6]; 30 µM,23.9% (inactive)
same,growth,[7]; 10 µM unless noted,9.52% (active)
same,growth,[8]; 10 µM,16.3% (inactive)
same,growth,[8]; 30 µM,19.6% (inactive)
same,growth,[9]; 10 µM,17.7% (inactive)
same,growth,[9]; 30 µM,8.41% (active)
same,growth,[10]; 10 µM,29.4% (inactive)
same,growth,[10]; 30 µM,30.3% (inactive)
CN(C)CCCN1c2ccccc2Sc2ccc(Cl)cc21,growth,[1]; 10 µM unless noted,73.4% (inactive) and 109% (inactive) and 88.5% (inactive)
same,growth,[2]; 10 µM unless noted,27.4% (inactive) and 120% (inactive) and 62.9% (inactive)
same,growth,[3]; 10 µM unless noted,48.3% (inactive) and 106% (inactive) and 58.8% (inactive)
same,growth,[4]; 10 µM unless noted,98.2% (inactive) and 92.4% (inactive) and 94.5% (inactive)
same,growth,[5]; 10 µM unless noted,78.1% (inactive) and 106% (inactive) and 93.4% (inactive)
same,growth,[6]; 10 µM unless noted,67.3% (inactive) and 103% (inactive) and 80.3% (inactive)
same,growth,[7]; 10 µM unless noted,3.06% (active) and 102% (inactive) and 79% (inactive)
same,growth,[8]; 10 µM unless noted,75.3% (inactive) and 89.8% (inactive) and 88.9% (inactive)
same,growth,[9]; 10 µM unless noted,78.3% (inactive) and 113% (inactive) and 100% (inactive)
same,growth,[10]; 10 µM unless noted,83.6% (inactive) and 108% (inactive) and 98.8% (inactive)
CNC(=O)c1cc(Oc2ccc(CC(=O)Nc3cc(C(C)(C)C)nn3C)cc2)ccn1,growth,[1]; 1 µM,92.7% (inactive)
same,growth,[1]; 10 µM,83.1% (inactive)
same,growth,[1]; 30 µM,70.5% (inactive)
same,growth,[2]; 1 µM,90.7% (inactive)
same,growth,[2]; 10 µM,94.1% (inactive)
same,growth,[2]; 30 µM,86.5% (inactive)
same,growth,[4]; 1 µM,71.4% (inactive)
same,growth,[4]; 10 µM,65.3% (inactive)
same,growth,[4]; 30 µM,81.3% (inactive)
same,growth,[5]; 1 µM,86% (inactive)
same,growth,[5]; 10 µM,84.5% (inactive)
same,growth,[5]; 30 µM,90.3% (inactive)
same,growth,[6]; 1 µM,77.9% (inactive)
same,growth,[6]; 10 µM,77.1% (inactive)
same,growth,[6]; 30 µM,85.5% (inactive)
same,growth,[7]; 1 µM,22.8% (inactive)
same,growth,[7]; 10 µM,30.8% (inactive)
same,growth,[8]; 1 µM,62.2% (inactive)
same,growth,[8]; 10 µM,42% (inactive)
same,growth,[8]; 30 µM,56.3% (inactive)
same,growth,[9]; 1 µM,76.6% (inactive)
same,growth,[9]; 10 µM,48.9% (inactive)
same,growth,[9]; 30 µM,56.2% (inactive)
same,growth,[10]; 1 µM,81.7% (inactive)
same,growth,[10]; 10 µM,83.8% (inactive)
same,growth,[10]; 30 µM,89.9% (inactive)
CCCCCCCCCCCCCCCc1ccc(Cl)c(O)c1Cl (tested in a mixture with another compound),growth,[1]; 0.25 µM,76.6% (inactive)
same,growth,[1]; 10 µM,109% (inactive)
same,growth,[2]; 0.25 µM,43.1% (inactive)
same,growth,[2]; 10 µM,88% (inactive)
same,growth,[3]; 0.25 µM,36.6% (inactive)
same,growth,[3]; 10 µM,94.2% (inactive)
same,growth,[4]; 0.25 µM,10.8% (inactive)
same,growth,[4]; 10 µM,111% (inactive)
same,growth,[5]; 0.25 µM,13% (inactive)
same,growth,[5]; 10 µM,92.9% (inactive)
same,growth,[6]; 0.25 µM,59.5% (inactive)
same,growth,[6]; 10 µM,90.4% (inactive)
same,growth,[7]; 10 µM unless noted,87.7% (inactive)
same,growth,[8]; 10 µM unless noted,22.8% [0.25 µM] (inactive)
same,growth,[9]; 0.25 µM,19.4% (inactive)
same,growth,[9]; 10 µM,99.2% (inactive)
same,growth,[10]; 0.25 µM,51.3% (inactive)
same,growth,[10]; 10 µM,109% (inactive)
COc1ccc(/C(C#N)=C/c2ccccn2)cc1,growth,[1]; 10 µM unless noted,96.2% (inactive) and 109% (inactive)
same,growth,[2]; 10 µM unless noted,106% (inactive) and 103% (inactive)
same,growth,[3]; 10 µM unless noted,99.2% (inactive) and 105% (inactive)
same,growth,[4]; 10 µM unless noted,97.9% (inactive) and 106% (inactive)
same,growth,[5]; 10 µM unless noted,97.9% (inactive) and 101% (inactive)
same,growth,[6]; 10 µM unless noted,104% (inactive) and 101% (inactive)
same,growth,[7]; 10 µM unless noted,94.9% (inactive) and 99.9% (inactive)
same,growth,[8]; 10 µM unless noted,93.8% (inactive) and 114% (inactive)
same,growth,[9]; 10 µM unless noted,99.7% (inactive) and 115% (inactive)
same,growth,[10]; 10 µM unless noted,107% (inactive) and 139% (inactive)
Cc1nn(-c2ccccc2)nc1C(=O)Nc1ccccc1C(=O)NCC1CC1,growth,[1]; 10 µM unless noted,87.5% (inactive) and 71.2% (inactive)
same,growth,[2]; 10 µM unless noted,99.6% (inactive) and 72.6% (inactive)
same,growth,[3]; 10 µM unless noted,121% (inactive) and 4.66% (active)
same,growth,[4]; 10 µM unless noted,122% (inactive) and 54.3% (inactive)
same,growth,[5]; 10 µM unless noted,73.3% (inactive)
same,growth,[6]; 10 µM unless noted,85.2% (inactive) and 78.2% (inactive)
same,growth,[7]; 10 µM unless noted,95.7% (inactive) and 93.5% (inactive)
same,growth,[8]; 10 µM unless noted,86.4% (inactive) and 88.3% (inactive)
same,growth,[9]; 10 µM unless noted,86.9% (inactive)
same,growth,[10]; 10 µM unless noted,104% (inactive) and 95.8% (inactive)
O[C@H](c1cc(C(F)(F)F)nc2c(C(F)(F)F)cccc12)[C@@H]1CCCCN1,growth,[1]; 10 µM unless noted,70.8% (inactive) and 82.5% (inactive)
same,growth,[2]; 10 µM unless noted,47.5% (inactive)
same,growth,[3]; 10 µM unless noted,29.7% (inactive) and 46.3% (inactive)
same,growth,[4]; 10 µM unless noted,60.1% (inactive) and 65.9% (inactive)
same,growth,[5]; 10 µM unless noted,42.6% (inactive) and 45.9% (inactive)
same,growth,[6]; 10 µM unless noted,42.7% (inactive) and 45% (inactive)
same,growth,[7]; 10 µM unless noted,84.9% (inactive) and 74.2% (inactive)
same,growth,[8]; 10 µM unless noted,70.5% (inactive) and 67.8% (inactive)
same,growth,[9]; 10 µM unless noted,11.6% (inactive) and 7.96% (active)
same,growth,[10]; 10 µM unless noted,94.4% (inactive) and 88.8% (inactive)
CCCCCCCCCCCCOc1ccccc1C=O,growth,[1]; 10 µM unless noted,101% (inactive)
same,growth,[2]; 10 µM unless noted,96.7% (inactive)
same,growth,[3]; 10 µM unless noted,80.6% (inactive)
same,growth,[4]; 10 µM unless noted,98.4% (inactive)
same,growth,[5]; 10 µM unless noted,87.4% (inactive)
same,growth,[6]; 10 µM unless noted,108% (inactive)
same,growth,[7]; 10 µM unless noted,101% (inactive)
same,growth,[8]; 10 µM unless noted,102% (inactive)
same,growth,[9]; 10 µM unless noted,90.1% (inactive)
same,growth,[10]; 10 µM unless noted,106% (inactive)
Fc1ccccc1Nc1n[nH]c(=S)s1,growth,[1]; 10 µM unless noted,98.3% (inactive)
same,growth,[2]; 10 µM unless noted,103% (inactive)
same,growth,[3]; 10 µM unless noted,101% (inactive)
same,growth,[4]; 10 µM unless noted,104% (inactive)
same,growth,[5]; 10 µM unless noted,101% (inactive)
same,growth,[6]; 10 µM unless noted,106% (inactive)
same,growth,[7]; 10 µM unless noted,101% (inactive)
same,growth,[8]; 10 µM unless noted,95.3% (inactive)
same,growth,[9]; 10 µM unless noted,128% (inactive)
same,growth,[10]; 10 µM unless noted,102% (inactive)
OCc1ccccn1,growth,[1]; 10 µM unless noted,109% (inactive)
same,growth,[2]; 10 µM unless noted,104% (inactive)
same,growth,[3]; 10 µM unless noted,74.5% (inactive)
same,growth,[4]; 10 µM unless noted,109% (inactive)
same,growth,[5]; 10 µM unless noted,102% (inactive)
same,growth,[6]; 10 µM unless noted,97.8% (inactive)
same,growth,[7]; 10 µM unless noted,99.8% (inactive)
same,growth,[8]; 10 µM unless noted,103% (inactive)
same,growth,[9]; 10 µM unless noted,102% (inactive)
same,growth,[10]; 10 µM unless noted,112% (inactive)
